Compounds with a hit are over-represented: about 2.1% of the library has one in this group of screens.
Gli-Sufu antag: blocks Gli-Sufu signaling in a luciferase reporter | inhibition, % at 5 µM | Sufu-KO-LIGHT fibroblasts, Gli luciferase reporter luminescence | 0.74% of 340,000 active;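 active = inhibition above about 55%, limit read from the data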;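 also: 0% = DMSO-treated cells and 100% = wells with medium but no cells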
GalR3 antagonist: blocks the human galanin receptor 3; O60755; HEK293 GalR3-CNG cAMP membrane potential fluorescence; galR3 body fused to GalR1 C-terminus; inhibition, % at 3 µM; 0.44% of 360,000 active;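 active = inhibition above the screen-wide average plus 3 SD, cut at about 13% in these data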;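 also: forskolin and galanin both at EC90 stimulate the cells; cAMP rise reported by CNG channel membrane potential dye signal; 0% = forskolin plus galanin with DMSO and 100% = forskolin alone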
NR2F2 inh: inhibitors of human COUP-TFII (NR2F2); P24468; HEK293T NGFI-A luciferase reporter, luminescence; 0.7% of 370,000 active; inhibition, % at 8.6 µM;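 active = inhibition above a per-plate cutoff, mean inhibition of test wells between control levels plus 3 SD, cut at about 38% in these data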;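 also: cells cotransfected with COUP-TFII expression vector driving the NGFI-A reporter; 0% = median of COUP-TF2 test wells and 100% = reporter-only cells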
Target sequence (P24468 whole entry, looked up): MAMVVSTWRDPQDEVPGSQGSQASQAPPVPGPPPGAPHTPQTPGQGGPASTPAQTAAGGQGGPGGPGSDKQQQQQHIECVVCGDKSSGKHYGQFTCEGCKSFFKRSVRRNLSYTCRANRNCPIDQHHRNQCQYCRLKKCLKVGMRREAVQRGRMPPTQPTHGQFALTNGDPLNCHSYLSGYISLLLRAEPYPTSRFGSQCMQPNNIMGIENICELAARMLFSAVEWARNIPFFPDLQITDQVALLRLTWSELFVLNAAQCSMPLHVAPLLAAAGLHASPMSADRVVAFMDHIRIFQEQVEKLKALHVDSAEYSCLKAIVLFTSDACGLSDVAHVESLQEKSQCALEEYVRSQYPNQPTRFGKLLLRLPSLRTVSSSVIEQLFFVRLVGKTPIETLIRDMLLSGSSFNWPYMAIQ
aDG glyco up: increases alpha dystroglycan glycosylation. AID 624168. Pro5-aDG cells, alpha-DG glycosylation AlphaScreen (IIH6); 0% Pro5, 100% B10-LARGE cell signal. activation, % at 10 µM. 0.22% of 360,000 active;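 active = activation of at least 8% versus controls, or a plate z-score of at least 8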;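 also: Pro5 are CHO cells carrying HIG-tagged alpha-DG that lacks glycosylation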
HIV Env fusion: HIV envelope-mediated fusion inhibition; HeLa-JRFL Env/CEM21 cell fusion, luciferase; 1.1% of 360,000 active; inhibition, % at 12.3 µM; AID 651610;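 active = mean replicate inhibition score of at least 50 and every replicate individually at or above 50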;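 also: 0% = plate neutral controls and 100% = maraviroc near 300 nM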
Gli antag conf: confirmation of Gli-SUFU pathway antagonists; shares compounds with Gli-Sufu antag; Sufu-KO-LIGHT cells, Gli luciferase reporter, luminescence; inhibition, % at 5 µM; 40% of 2,500 active;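 active = mean inhibition at 5 µM reaching about 45%, limit read from the data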;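 also: plate controls were DMSO-treated cells for no effect and wells lacking cells for full effect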
SufuKO cytotox: counter-screen for Gli-SUFU antagonists: cytotoxicity | cytotoxicity, % at 5 µM | Sufu-KO-LIGHT cells cytotoxicity, ATP luminescence | shares compounds with Gli-Sufu antag | 32% of 2,500 active | AID 651994;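 active = mean cytotoxicity at 5 µM above about 25%, limit read from the data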;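 also: cells exposed to compound overnight for roughly 16 to 18 hours; plate controls were DMSO wells with cells for no effect and medium without cells for full effect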
Wnt3a cs: Wnt3a reporter inhibition counter-screen. shares compounds with Gli-Sufu antag. Wnt-LIGHT cells, Wnt3a-driven luciferase reporter, luminescence. inhibition, % at 6.25 µM. 20% of 2,500 active. AID 651995;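 active = mean inhibition above about 25%, limit read from the data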
* hit, by the source's call; . = no result given; [ ] = dose if it differs, or a comment.

SMILES | Gli-Sufu antag | GalR3 antagonist | NR2F2 inh | aDG glyco up | HIV Env fusion | Gli antag conf | SufuKO cytotox | Wnt3a cs
O=C(Nc1ccc(F)cc1)Nc1ccc2c(c1)[C@@H]1C[C@@H](CC(=O)N3CCCCC3)O[C@H](CO)[C@@H]1O2 | . | . | . | . | 1[16.7 µM] | . | . | .
Cc1c(NS(=O)(=O)c2ccc(NC(=O)CCC(=O)O)cc2)c(=O)n(-c2ccccc2)n1C | 63* | -5 | 1 | 0 | -1 | 5 | 14 | -33
C[n+]1cc(-c2ccccc2)n2c1CCCCC2 | 20 | . | . | 0 | . | . | . | .
Cc1noc(C)c1NC(=O)N(C)C[C@@H]1Oc2ncc(C#CC(C)C)cc2C(=O)N([C@H](C)CO)C[C@@H]1C | . | . | . | . | -8[16.7 µM] | . | . | .
COc1ccc(CNCC(O)(c2ccc(F)cc2)c2ccc(F)cc2)cc1OC | 65* | -14 | 26 | 0 | 42 | 23 | 36* | -41
COc1ccc(/C=N/NC(=O)c2nc(-c3ccccc3)cc(-c3ccccc3)n2)cc1O | 55* | -4 | -23 | 0 | -49 | 1 | 7 | -73
COC(=O)NCC(c1ccco1)N1CCN(c2ccc(F)cc2)CC1 (stereo not given) | 52 | 0 | 0 | 0 | . | 14 | 9 | -25
CN1/C(=C\C(=O)COC(=O)CNC(=O)c2ccc3ccccc3c2)C(C)(C)c2ccccc21 | 51 | -2 | 12 | 0 | 11 | 47* | 14 | 8
O=C(Nc1nnc(-c2ccco2)o1)c1ccc2ccccc2c1 | 97* | 2 | 6 | 0 | -15 | 8 | 2 | -14
Cc1csc(-c2cccnc2)n1 | 99* | -3 | 17 | 0 | 2 | 14 | -6 | 16
O=C(NS(=O)(=O)NC1CCCCC1)C1=C(N2CCCC2)COC1=O | -2 | 8 | 5 | 0 | -5 | . | . | .
COc1ccc(C#Cc2cnc3c(c2)C(=O)N([C@@H](C)CO)C[C@@H](C)[C@H](CN(C)C(=O)c2ccccc2F)O3)cc1 | . | . | . | . | 29[16.7 µM] | . | . | .
Cc1oc(-c2cccc(Cl)c2)nc1CN1CCC(C(=O)N2CCN(c3ccccc3F)CC2)CC1 | 84* | . | 13 | 0 | . | 28 | 21 | -37
Cc1ccc(NC(=O)c2cc3ccccc3oc2=O)cc1S(=O)(=O)N(C)C | 78* | . | . | 0 | . | 89* | 16 | 101*
CNC[C@@H]1Oc2cc(-c3cccc(C(=O)N(C)C)c3)ccc2S(=O)(=O)N([C@@H](C)CO)C[C@H]1C | . | . | . | . | -15[16.7 µM] | . | . | .
COc1ccc(NC(=O)c2oc3ccccc3c2NC(=O)c2ccco2)c(OC)c1 | 54 | -8 | 23 | 0 | -4 | 33 | 43* | 1
Cc1nn(C(C)(C)C)c(OC(=O)c2ccco2)c1Sc1ccccc1 | 92* | -4 | 17 | 0 | -25 | 36 | 4 | 0
Cc1cc(C(=O)NC2CCCc3c2cnn3-c2ccc(C)c(C)c2)no1 (stereo not given) | 17 | 0 | 17 | 1 | -5 | . | . | .
C[C@@H]1CCCCO[C@H](CN(C)C)[C@H](C)CN([C@@H](C)CO)C(=O)c2cc(NC(=O)Nc3ccccc3)ccc2O1 | . | . | . | . | -12[16.7 µM] | . | . | .
COc1cc(NC(=O)c2cc3c(C)nc4ccccc4c3o2)cc(OC)c1OC | 24 | . | -4 | 0 | 22 | . | . | .
Cc1oc(-c2cccc(Cl)c2)nc1CN1CCCC(C(=O)NCc2ccco2)C1 (stereo not given) | 4 | 1 | -11 | 0 | 7 | . | . | .
C[C@@H]1CN([C@H](C)CO)C(=O)CCCn2nncc2CO[C@@H]1CN(C)Cc1cccnc1 | . | . | . | . | -2[16.7 µM] | . | . | .
COc1ccc(NC(=S)Nc2cccc3cnccc23)cc1 | 5 | 3 | -12 | 0 | -58 | . | . | .
C[C@@H]1CN([C@H](C)CO)C(=O)c2cc(/C=C/c3ccccc3)cnc2O[C@@H]1CN(C)C(=O)c1ccccc1 | . | . | . | . | -23[16.7 µM] | . | . | .

High-throughput results (PubChem)
